ELG1 genotox: qHTS screen for small molecules that induce genotoxicity in human embryonic kidney (HEK293T) cells expressing luciferase-tagged ELG1; Potency, µM (doses to about 46 µM), inactives show at the top dose activity change, positive = activation, actives largely listed as activators; HEK293T ELG1-luciferase reporter, luminescence, 16 h; hit rate 1.3% among 330,000; further: % of control where 0% means no effect; nearly all actives have a fitted effect of over 60% in size
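Cells (2,000/well) expressing the ELG1-luciferase fusion are dosed by pin tool and kept 16 hr at 37 °C, 5% CO2. Signal comes from ONE-Glo luciferase reagent after 30 min at room temperature.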
FLuc counter: qHTS profiling assay for firefly luciferase inhibitor/activator using purifed enzyme and Km concentrations of substrates (counterscreen for miR-21 project). Potency, µM (series often up to 57.5 µM), for inactives: top-dose activity change, negative = inhibition, usual class: inhibitors. Luciferin 4-monooxygenase (Photinus pyralis), P08659. purified FLuc, Km substrates, luminescence inhibition. hit rate 6.9% among 360,000. AID 588342, 2011;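 further: plate controls were vehicle for no effect and reference inhibitor for full effect; nearly all actives have a fitted effect of over 55% in size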
Target sequence (P08659 whole entry, looked up): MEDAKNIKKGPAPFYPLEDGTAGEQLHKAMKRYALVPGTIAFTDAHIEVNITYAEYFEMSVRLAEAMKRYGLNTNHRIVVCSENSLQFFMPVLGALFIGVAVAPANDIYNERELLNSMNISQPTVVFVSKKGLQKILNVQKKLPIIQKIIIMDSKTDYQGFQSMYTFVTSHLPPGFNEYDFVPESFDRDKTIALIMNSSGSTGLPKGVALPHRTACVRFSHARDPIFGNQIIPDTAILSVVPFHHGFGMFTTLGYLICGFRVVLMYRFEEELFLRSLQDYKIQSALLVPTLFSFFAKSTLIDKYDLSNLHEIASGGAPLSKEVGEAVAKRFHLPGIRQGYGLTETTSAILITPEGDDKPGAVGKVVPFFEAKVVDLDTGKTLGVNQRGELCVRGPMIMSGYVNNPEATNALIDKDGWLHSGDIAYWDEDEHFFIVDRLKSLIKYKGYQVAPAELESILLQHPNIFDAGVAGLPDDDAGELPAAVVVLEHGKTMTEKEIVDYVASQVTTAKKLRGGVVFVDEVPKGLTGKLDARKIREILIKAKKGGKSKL
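Biochemical qHTS of compounds, final roughly 60 µM downward over six points, against 10 nM purified firefly luciferase using Km concentrations of substrates (10 uM D-luciferin, 10 uM ATP) in Tris acetate pH 7.5 buffer; luminescence output.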
SMN2 splice enh: qHTS Assay for Enhancers of SMN2 Splice Variant Expression; Potency, µM (titrated, usually from 46.1 µM), for inactives: top-dose activity change, positive = activation, usual class: activators; HEK293 SMN2-luciferase splicing reporter, luminescence, 30-36 h; AID 1458, 2008; hit rate 2.8% among 210,000; further: % of control where 0% means no effect; nearly all actives have a fitted effect of over 55% in size
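HEK293 cells carry an SMN2 […]–luciferase reporter in which exon 7 inclusion puts luciferase in frame. Cells were plated 10-12 h before compound addition, then incubated 30-36 h at 37C. ONE-Glo luminescence was read; sodium butyrate at 4.5 mM final served as control.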
Rab9 promoter act: qHTS Assay for Rab9 Promoter Activators; Huh7 Rab9 promoter-luciferase reporter, luminescence, 24 h; Potency, µM (doses to about 9.22 µM), inactives show top-dose activation, negative = inhibition, most hits filed as activators; hit rate 2.8% among 320,000; further: % of control where 0% means no effect; nearly all actives have a fitted effect of over 60% in size
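Cells were plated at 1500 per well in reduced-serum medium with 10% FBS and left 2 h. Compound in DMSO was then added for 24 h at 37 °C. Reporter signal was read by luminescence after 10 min with luciferase detection reagent.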
NPC1 prom act: qHTS Assay for NPC1 Promoter Activators | hit rate 2.4% among 320,000 | Potency, µM (top dose mostly 9.22 µM), for the others: top-dose activation, usual class: activators | Huh7 NPC1 promoter luciferase reporter, 24 h | AID 485313, 2010; further: % of control where 0% means no effect; nearly all actives have a fitted effect of over 60% in size
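Huh7 cells stably carrying NPC1 promoter–luciferase, plated in Opti-MEM with 10% FBS for 2 h, were exposed to compound in DMSO for 24 h at 37 °C; luciferase reagent was added for 10 min and luminescence read.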
uPA generation: qHTS for Inhibitors of Cell Surface uPA Generation; cell surface uPA generation assay, qHTS; Potency, µM (doses to about 38.3 µM), for inactives: at the highest dose activity change, negative = inhibition, most hits filed as inhibitors; hit rate 0.31% among 330,000; AID 540303, 2011; active means well fitted inhibition curve with a large enough effect; inconclusive means small, poorly fitted or top-dose-only effect; inactive means no such curve, though single readings can be large or run the other way; tested in mouse RAW 264.7 cells; further: on the % scale 0 is the no-effect control and ±100 the full control effect; nearly all actives have a fitted effect of over 55% in size
The depositor's hits bear a star; ? = inconclusive; / = no result given; [ ] = another dose, or the depositor's remark. Only some compounds are listed: those with a hit (about 7.3% of all), similar ones and a draw of the others. Unless noted, the call rests on the fitted dose curve; in most records, active means well fitted curve in the direction sought with a large enough effect; inconclusive means small, poorly fitted or top-dose-only effect, or another doubt; inactive means no such curve, though single readings can be large; an effect the other way counts as inactive or inconclusive. Potency means the concentration at half of the fitted maximal effect.

SMILES	ELG1 genotox	FLuc counter	SMN2 splice enh	Rab9 promoter act	NPC1 prom act	uPA generation
Oc1ccc(/C=N/Nc2nc(-c3cccnc3)nc3ccccc23)c(O)c1	-3%	4.8µM*	/	4%	-1%	0%
CCCOC(=O)c1c(NC(=O)C2c3ccccc3Oc3ccccc32)sc2c1CCC(C)C2 (stereo not drawn)	/	2%	9%	/	/	/
CCOC(=O)c1sc(Nc2ccc(C)cc2C)nc1C	21%	?	-19%	-3%	-3%	-1%
Cc1ccc(C)c(N(C)C(=O)Cc2c(C(=O)O)[nH]c3ccc(Cl)cc23)c1	/	?	-7%	/	/	/
O=c1oc(/C=C/c2ccco2)nc2sc3c(c12)CCC3	0%	0.95µM*	15%	16%	18%	4%
COc1cccc(CNC(=O)c2ccc3c(c2)N(C)C(=O)C2CCCCN32)c1 (stereo not drawn)	/	-8%	/	/	/	/
C=CCNc1nc(Nc2ccccc2F)nc(OCC)n1	19%	21µM*	11µM*	4µM*	4µM*	-5%
Cc1ccc(-c2cc(C(=O)Nc3cccnc3)c3ccccc3n2)o1	0%	6µM*	3%	16%	0%	6%
Cc1nnc(NC(=O)CSc2ccc(-c3ccc(Cl)cc3)nn2)s1	?	?	13%	0%	17%	6%
CC(=O)c1ccc(NCC2COc3ccccc3O2)c([N+](=O)[O-])c1 (stereo not drawn)	?	17µM*	5.6µM*	1.1µM*	2.8µM*	0%
COc1ccccc1-c1noc(-c2cc(OC)c(OC)c(OC)c2)n1	0%	-20%	17%	-6%	0%	-4%
CCNc1ncc2nc(CCc3ccccc3)c(=O)n(C)c2n1	/	/	13µM*	/	/	/
C=C(C)CSc1nc2sc3c(c2c(=O)n1CCCC)CCCC3	/	6%	-20%	/	/	/
CCOC(=O)CNC(=O)CSc1nnc(NC(=O)c2ccc3c(c2)OCO3)s1	3.3µM*	0.95µM*	/	3.2µM*	3.5µM*	-10%
CCOc1ccc2nc(NC(=O)CCC(=O)c3cccs3)sc2c1	10µM*	1.9µM*	13µM*	4.5µM*	3.2µM*	-1%
Cc1ccccc1-c1nc2cc(NC(=O)Cc3ccc(Cl)cc3)ccc2o1	/	-10%	-4%	/	/	/
CCN(CC)S(=O)(=O)c1ccc2nc(NC(=O)c3cccnc3)sc2c1	/	19µM*	/	/	/	/
CCCn1c(-c2ccc(F)cc2)nc2c(N3CCN(C)CC3)nc(C)nc21	/	/	-11%	/	/	/
O=C(NCc1cccc(Br)c1)C1CCCCN1S(=O)(=O)c1ccc(F)cc1 (stereo not drawn)	/	-9%	/	/	/	/
O=C(O)CN1C(=O)c2cccc3c(Br)ccc1c23	3%	-4%	/	1%	-2%	-1%
O=C(NCCc1ccccc1)c1ccc2c(c1)OCCO2	?	0.13µM*	/	0.0032µM*	0.016µM*	-9%
O=C(COc1ccccc1F)Nc1ccc2oc(-c3cccc(Cl)c3)nc2c1	/	-3%	/	/	/	/
Nc1ccccc1SSc1ccccc1N	10%	11µM*	/	6%[1.84 µM]	0%	?
Cc1c(CCC(=O)O)c(=O)oc2cc(OCc3ccccc3F)ccc12	4%	27µM*	/	1%	10%	2%
O=C(COC(=O)c1ccccc1Cl)NCc1ccco1	3%	/	/	/	/	-7%
SMILES	ELG1 genotox	FLuc counter	SMN2 splice enh	Rab9 promoter act	NPC1 prom act	uPA generation
CCSc1nnc(NC(=O)CSc2nc3c(cc2C#N)CCCC3)s1	13%	12µM*	7.9µM*	3.2µM*	1.8µM*	-21%
O=C1NC(=O)/C(=C/c2ccco2)N1	5%	-3%	/	0%	0%	1%
Cc1nc(CCNC(=O)c2cc(COc3ccc(F)cc3Cl)on2)sc1C	-4%	21µM*	/	12%	22%	-2%
CCc1ccc(-c2ccc(C(=O)C(F)(F)F)[nH]2)cc1	?	2.1µM*	?	1.1µM*	2µM*	0%
COc1ccc(CCC(=O)N2c3ccccc3CC2C)cc1 (stereo not drawn)	?	?	39%	22%	24%	/
CCOc1cccc(C(=O)Nc2ccccc2C(=O)N2CCN(C)CC2)c1	3%	0%	/	0%	-1%	5%
CCN1CCN(C(=O)Nc2ccc(Cc3ccc(NC(=O)N4CCN(CC)CC4)cc3)cc2)CC1	-5%	13µM*	7%	11%	1%	-13%
CCOC(=O)Cc1csc(NC(=S)NC(=O)c2ccc(Cl)cc2)n1	0%	12µM*	-1%	-10%	-7%	1%
COc1cc(C(=O)Nc2cccc(NC(=O)c3cccs3)c2)cc(OC)c1OC	-3%	24µM*	/	-2%	-7%	1%
Cc1cc(N2CCOCC2)ccc1/C=C\[N+](=O)[O-]	-21%	24µM*	?	12%	-7%	-17%
COc1ccc(-c2nc(CCl)cs2)cc1OC	22%	?	-5%	12%	-2%	-5%
CCc1ccc(NC(=O)CN(c2ccc(C)cc2)S(=O)(=O)c2c(C)nn(C)c2C)cc1	/	0%	-7%	/	/	/
Cc1ccc(Nc2nnc(SCC(=O)N(C)C3CCS(=O)(=O)C3)s2)cc1 (stereo not drawn)	12%	8.5µM*	?	25%	23%	-8%
FC(F)(F)c1ccc(NCc2ccccn2)nc1	?	17µM*	/	?	?	2%
Cc1cccc(C2c3[nH]c4ccccc4c3CCN2Cc2cccn2-c2ncccn2)c1 (stereo not drawn)	-6%	-19%	20µM*	?	1%	1%
CCOc1ccc(-n2c(Cc3ccccc3)nnc2SCc2nc(-c3ccccc3C)no2)cc1	/	-11%	4%	/	/	/
CCCCOc1ccc(-c2nnn(CC(=O)NCc3ccco3)n2)cc1	?	?	?	?	20%	?
Cc1oc(-c2ccc(C(=O)NCc3cccc(F)c3)cc2)nc1COc1ccccc1	/	1%	/	/	/	/
O=C(NCc1ccccc1)C1CCN(S(=O)(=O)Cc2ccccc2)CC1	/	-5%	/	/	/	/
O=C(Nc1ccc2oc(-c3ccccc3Cl)nc2c1)c1ncn[nH]1	8.2µM*	3µM*	10µM*	3.5µM*	1.4µM*	-18%
COC(=O)N/N=C(\C)c1ccc(-n2ccnc2)cc1	5%	-13%	14%	17%	-4%	1%
COc1cccc(Cn2cc(C)cc(NC(=O)NCc3ccccc3)c2=O)c1	4%	2.1µM*	/	18%	15%	?
COc1ccc(-c2noc(C3CC(=O)N(c4ccc5c(c4)OCCO5)C3)n2)c(OC)c1 (stereo not drawn)	/	-2%	/	/	/	/
O=C(Nc1ccc(N2CCCCC2)cc1)C(Cl)c1ccccc1 (stereo not drawn)	10µM*	3µM*	16%	0%	?	-8%
